According to PubChem BioAssay (NCATS):
Inconclusive results are not listed. Entries that show only a call come without a potency. Calls of active or inactive are those of the source. Unless noted, the call rests on the fitted dose curve.

How the values were obtained:
[1] = Cytotoxicity counterscreen for inhibitors of SARS-CoV-2 cell entry (AID 1645845); further: nearly all actives have a fitted effect of over 50% in size
Method in brief: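 Counterscreen run in the same HEK293-ACE2 line as the pseudotyped-particle entry assay, without particles. Viability after 48 h at 37 C was read as ATP luminescence, scaled between cell-containing and cell-free wells.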

[2] = VSVG counterscreen qHTS to identify inhibitors of SARS-CoV-2 cell entry (AID 1645847); further: nearly all actives have a fitted effect of over 65% in size; further: potency means the concentration at half of the fitted maximal effect
Method in brief: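 Entry of VSV-G pseudotyped particles into human ACE2-expressing HEK293 cells was measured by luciferase luminescence 48 h after infection, with compound added 1 h beforehand.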

[3] = Primary qHTS to identify inhibitors of SARS-CoV-2 cell entry (AID 1645846); further: nearly all actives have a fitted effect of over 45% in size
Method in brief: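 Using luciferase-reporting pseudoviruses carrying Wuhan-Hu-1 spike, the screen tracks entry into stably ACE2-expressing cells over 48 hr. Activity is expressed relative to spike particles versus particles lacking any fusion protein.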

[4] = Primary qHTS for inhibitors of nuclear receptor binding SET domain protein 2 (NSD2) in an isogenic RCH-ACV NSD2 p.E1099K mutant (9B) (AID 1645876; active means well fitted inhibition curve with a large enough effect; further: nearly all actives have a fitted effect of over 70% in size)
[5] = activity change, negative = inhibition: at 57.1 µM (top of the series) unless noted

COC(=O)C1=C(C)NC(C)=C(C(=O)OCC(C)=O)C1c1ccccc1[N+](=O)[O-] (configuration not stated)
Potency [1]: inactive | Potency [2]: 8.57 µM (active)

CCCCCCNC(=O)n1cc(F)c(=O)[nH]c1=O
Potency [1]: inactive | Potency [2]: 5.41 µM (active)

CC(C)Cc1ccc(C(C)C(=O)O)cc1 (configuration not stated)
Potency [1]: inactive | Potency [3, 5]: inactive | activity change, negative = inhibition [3, 5]: 0.301%

CCN(CC)C(C)CN1c2ccccc2Sc2ccccc21 (configuration not stated)
Potency [1]: inactive | Potency [2]: 0.341 µM (active)

Cc1ccc(C(=O)C(=O)O)cc1C
activity change, negative = inhibition [3, 5]: -19.4%

CC(=O)CC(c1ccccc1)c1c(O)c2ccccc2oc1=O (configuration not stated)
Potency [1]: inactive | Potency [3, 5]: inactive | activity change, negative = inhibition [3, 5]: 0.432%

Nc1ccn([C@@H]2O[C@H](CO)[C@@H](O)C2O)c(=O)n1 (some centres not stated)
Potency [1]: inactive | Potency [2]: 4.82 µM (active)

CCOC(=O)c1ccc(N)cc1
Potency [3, 5]: inactive

CC(C)OC(=O)OCOP(=O)(CO[C@H](C)Cn1cnc2c(N)ncnc21)OCOC(=O)OC(C)C
Potency [1]: inactive | Potency [2]: 0.0192 µM (active)

O=C(OOC(=O)c1ccccc1)c1ccccc1
Potency [3, 5]: inactive

Cc1ccccc1C(=O)N1CC/C(=N\OS(=O)(=O)O)c2ccc(Cl)cc21
Potency [3, 5]: inactive

Cc1ncc([N+](=O)[O-])n1CC(C)O (configuration not stated)
Potency [1]: inactive | activity change, negative = inhibition ([3]; SARS-CoV-2 pseudovirus cell entry assay, luminescence, at 57.1 µM (top of the series)): -6.83% | activity change, negative = inhibition ([3]; SARS-CoV-2 pseudovirus cell entry assay, luminescence, at 114 µM (top of the series)): -38.4%

COCCCN1CCC(NC(=O)c2cc(Cl)c(N)c3c2OCC3)CC1
Potency [1]: inactive | Potency [3, 5]: inactive | activity change, negative = inhibition [3, 5]: -5.91%

Cc1c(C)c2c(c(C)c1O)CCC(C)(COc1ccc(CC3SC(=O)NC3=O)cc1)O2 (configuration not stated)
Potency [1]: inactive | Potency [2]: 24.1 µM (active)

C[C@@H]1O[C@@H](OC[C@H]2O[C@@H](Oc3c(-c4ccc(O)c(O)c4)oc4cc(O)cc(O)c4c3=O)[C@H](O)[C@@H](O)[C@@H]2O)[C@H](O)[C@H](O)[C@H]1O
Potency [3, 5]: inactive

CN1C(C(=O)Nc2ccccn2)=C(O)c2ccccc2S1(=O)=O
Potency [1]: inactive | Potency [2]: 21.5 µM (active)

CNC[C@H](O)c1cccc(O)c1
Potency [1]: inactive | Potency [3, 5]: inactive | activity change, negative = inhibition [3, 5]: 1.11%

Cc1cc(NS(=O)(=O)c2ccc(N)cc2)nc(C)n1
Potency [1]: inactive | activity change, negative = inhibition [3, 5]: -52.4% | Potency [2]: inactive

CC(=O)Oc1cc(C(C)C)c(OCCN(C)C)cc1C
Potency [3, 5]: inactive

CC(C)(C)C(=O)Oc1ccc(S(=O)(=O)Nc2ccccc2C(=O)NCC(=O)O)cc1
Potency [1]: inactive | Potency [3, 5]: inactive | activity change, negative = inhibition [3, 5]: -32.8%

C[C@]12CC[C@@H]3c4ccc(OC(=O)N(CCCl)CCCl)cc4CC[C@H]3[C@@H]1CC[C@@H]2OP(=O)(O)O
Potency [4]: inactive
